PostGolgi yeast = growth inhibition of a yeast mutant, post-Golgi transport screen. post-Golgi transport phenotypic cell assay. inhibition, % at 10 µM. 98,000 tested, 0.9% active;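 further: yeast cells grown in 1536-well plates; yeast grown about 18 h at 30C before absorbance read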
PostGolgi ctrl = inhibits growth of the yeast control strain | efflux-deficient yeast background strain, growth absorbance A615, 16 h | 98,000 tested, 5% active | AID 738 | inhibition, % at 10 µM
CYP2C19 inhib = blocks human cytochrome P450 2C19. P33261. CYP2C19 Supersomes, luciferin-H EGE luminescence, 30 min. inhibition, % at 5 µM. 96,000 tested, 21% active. AID 778;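 active means CYP2C19 inhibition above a set limit at 5 µM in the primary screen, cut at about 50% in these data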;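 further: plate controls were negative control wells for no effect and 2.5 mM tranylcypromine positive control for full effect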
CYP2C19 act = activators of human cytochrome P450 2C19; P33261; recombinant CYP2C19, luciferin-H EGE luminescence; stronger effect = higher value; 0 = fully inhibited enzyme, 1 = untreated enzyme; 96,000 tested, under 10 active; activation factor at 5 µM;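 active means activation factor of at least 2 at 5 µM in the primary screen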;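 further: 0 = wells with 2.5 mM tranylcypromine and 1 = vehicle-only wells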
CYP2C9 inh = human CYP2C9 inhibition. P11712. CYP2C9 Supersomes, luciferin-H conversion, luminescence. inhibition, % at 5 µM. 96,000 tested, 20% active. AID 777;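 active means blocking of liver enzyme CYP2C9 beyond about 50% at 5 µM, limit read from the data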
Target sequence (P11712 whole entry, looked up): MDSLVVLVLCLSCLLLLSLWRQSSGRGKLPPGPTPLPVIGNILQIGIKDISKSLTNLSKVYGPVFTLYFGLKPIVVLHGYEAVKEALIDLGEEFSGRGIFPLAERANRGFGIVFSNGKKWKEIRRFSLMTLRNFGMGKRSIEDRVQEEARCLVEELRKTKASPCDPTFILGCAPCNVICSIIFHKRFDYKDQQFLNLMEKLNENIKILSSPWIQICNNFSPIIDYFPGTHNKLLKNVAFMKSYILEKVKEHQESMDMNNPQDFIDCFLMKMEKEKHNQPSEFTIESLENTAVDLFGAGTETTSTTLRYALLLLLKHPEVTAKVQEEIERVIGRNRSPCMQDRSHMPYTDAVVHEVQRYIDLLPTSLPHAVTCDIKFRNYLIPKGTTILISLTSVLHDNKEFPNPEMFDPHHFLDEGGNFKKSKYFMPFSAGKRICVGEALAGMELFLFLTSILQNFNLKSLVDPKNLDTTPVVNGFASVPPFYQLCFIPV
CYP2C9 act = activators of human CYP2C9. recombinant CYP2C9, luciferin-H conversion, luminescence; stronger effect = higher value; factor 1 = untreated enzyme, 0 = blocked. activation factor at 5 µM. 96,000 tested, 1.4% active. AID 1024;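 active means activation factor of 2 or more for CYP2C9 at a 5 µM dose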;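 further: 0 = sulfaphenazole-blocked wells and 1 = vehicle-only wells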
* hit, by the source's call; . = no result given. A selection: hits, their analogues and other compounds. The true share with any hit is near 32%. Unless noted, no stated cut-off is given here; in the data, active means inhibition above about 30%; inactive means the rest.

SMILES | PostGolgi yeast | PostGolgi ctrl | CYP2C19 inhib | CYP2C19 act | CYP2C9 inh | CYP2C9 act
COc1cccc(-n2nnnc2SCC(=O)Nc2cccc(NC(C)=O)c2)c1 | 7 | -2 | 38 | 0.6 | 50* | 0.5
O=C(NCCCN1CCCC1=O)c1ccc(OCc2ccccc2)cc1 | -6 | 10 | 18 | 0.8 | 47 | 0.5
Cn1c(SCC(=O)c2ccccc2)nnc1-c1cnccn1 | 21 | 5 | 40 | 0.6 | 8 | 0.9
Fc1ccccc1/C=C1\CCCC2=C1Nc1nnnn1C2c1ccccc1F (centres undefined) | 0 | -11 | 9 | 0.9 | -6 | 1.1
CC(C)CNC(=O)CCCc1ccccc1 | 1 | 17 | 83* | 0.2 | 42 | 0.6
CCOC(=O)c1nnn(-c2nonc2N)c1COc1cc(C)c(Cl)c(C)c1 | . | . | -8 | 1.1 | 3 | 1
CCNc1nc(NC(C)C)nc(NS(=O)(=O)c2ccc(N)cc2)n1 | -2 | 4 | -27 | 1.3 | 10 | 0.9
CCOc1ccc(NC(=O)CSc2nnc(CCNC(=O)c3ccc(OC)cc3)n2C)cc1 | -1 | 12 | 33 | 0.7 | 57* | 0.4
Cc1nc2ccccc2c(=O)n1NC(=O)c1ccccc1Cl | -7 | 4 | -2 | 1 | 44 | 0.6
Clc1ccc(-c2nc3ccccc3n2OCc2ccccc2)cc1 | 6 | 29 | -3 | 1 | -5 | 1.1
CC(C)(C)NC(=O)NC(=O)COc1ccccc1C#N | -1 | -8 | 51* | 0.5 | 44 | 0.6
COc1cc(OC)c(C2CC(=O)N3CN(C)CSC3=C2C#N)cc1OC (centres undefined) | -18 | 3 | -2 | 1 | 38 | 0.6
C=CCn1c(SC(C)C(=O)NCc2ccc3c(c2)OCO3)nnc1C1CCCCC1 (centres undefined) | 12 | 2 | 56* | 0.4 | 57* | 0.4
CC(C(=O)Nc1ccc2c(c1)OCO2)N(c1ccc(Cl)cc1)S(C)(=O)=O (centres undefined) | 8 | 8 | 98* | 0 | 93* | 0.1
COc1ccccc1-n1c(SCC(=O)NC(C)(C)C)nc(O)cc1=O | 2 | 5 | -10 | 1.1 | -8 | 1.1
Cc1ccc(CN(CC(=O)N/N=C/c2ccco2)S(=O)(=O)c2ccc(C)cc2)cc1 | -4 | 3 | 100* | 0 | 90* | 0.1
O=C(Nc1ccc(Cl)cc1)OCCn1nnnc1C(c1ccccc1)N1CCOCC1 (centres undefined) | 0 | -3 | 35 | 0.7 | 65* | 0.4
CC/C(=C\C(=O)c1ccncc1)Nc1ccc(O)cc1 | -1 | 12 | 87* | 0.1 | 41 | 0.6
COc1ccccc1N1CCN(c2ncnc3nc[nH]c23)CC1 | -2 | 12 | 2 | 1 | -23 | 1.2
O=C1CCCN1CCCN1C(=O)N[C@@H](Cc2ccccc2)C1=O | 8 | 35* | -11 | 1.1 | -8 | 1.1
CC(=O)N(C)C1=C(N2CCOCC2)C(=O)c2ccccc2C1=O | 7 | -10 | -5 | 1.1 | -6 | 1.1
CC(C)OC(=O)c1cc2ccccc2oc1=O | -6 | 28 | 7 | 0.9 | -2 | 1
Cc1ccccc1-c1nnc(-c2ccc(Cl)cc2)o1 | -2 | 11 | 15 | 0.9 | 9 | 0.9
C/C(=N\NC(N)=S)C12CC3CC(CC(C3)C1)C2 | 19 | 18 | 5 | 0.9 | 9 | 0.9
COc1ccc(-c2cc(C(=O)N/N=C/c3ccc(OC)c(COCC(F)(F)C(F)F)c3)c3ccccc3n2)c(OC)c1 | -7 | 0 | 79* | 0.2 | 88* | 0.1
SMILES | PostGolgi yeast | PostGolgi ctrl | CYP2C19 inhib | CYP2C19 act | CYP2C9 inh | CYP2C9 act
Cc1ccc(C2CC(C(F)F)n3ncc(C(=O)Nc4cnn(Cc5ccccc5C)c4)c3N2)cc1 (centres undefined) | 0 | 20 | 8 | 0.9 | 62* | 0.4
CCOC(=O)c1c(Nc2nc(C)c(C(=O)NC)s2)sc(C)c1C | -1 | -7 | 40 | 0.6 | 65* | 0.4
COC(=O)c1ccc(C)c(NC(=O)c2c(-c3ccccc3)noc2C)c1 | -1 | 8 | 69* | 0.3 | 39 | 0.6
FC(F)(F)Oc1ccc(Nc2nc3ccccc3o2)cc1 | 2 | 3 | 4 | 1 | 76* | 0.2
CCOCCCn1c(SCC(=O)NCc2ccco2)nc2c(sc3ccccc32)c1=O | -5 | 20 | 26 | 0.7 | 66* | 0.3
COc1ccccc1N(CC(=O)NC1CCCCC1)C(=O)CCC(=O)Nc1ccccn1 | -3 | 15 | 64* | 0.4 | 60* | 0.4
COc1ccc(NC(=O)CSc2nnc(-c3ccccc3)n2Cc2ccco2)cc1OC | -3 | 6 | 16 | 0.8 | 28 | 0.7
O=C(O)COc1ccc2c(c1)OCCO2 | 4 | -1 | -7 | 1.1 | -10 | 1.1
c1ccc(-c2nnc(CN3CCCc4ccccc43)o2)cc1 | 6 | -1 | 78* | 0.2 | 76* | 0.2
CNc1nc(C)c(C(=O)OCc2ccccc2)s1 | 21 | 6 | 85* | 0.2 | 54* | 0.5
Cc1nn(C)c(C)c1S(=O)(=O)N(CC(=O)NCCCOC(C)C)c1ccc(C(C)C)cc1 | 5 | 18 | 46 | 0.5 | 28 | 0.7
O=C1CC(=C(c2ccccc2)c2ccccc2)C(=O)N1CCCCN1CCN(c2cccc(Cl)c2)CC1 | -3 | 22 | 29 | 0.7 | 66* | 0.3
COc1cccc(C2c3c(oc4cc(C)c(C)cc4c3=O)C(=O)N2CCCN(C)C)c1 (centres undefined) | -7 | 7 | 8 | 0.9 | 35 | 0.7
CCc1cc2c(=O)n(-c3ccc(Br)cc3)cnc2s1 | 13 | 14 | 6 | 0.9 | 17 | 0.8
CCOc1cc(N2CCOCC2)c(OCC)cc1NC(=O)CSc1cccc[n+]1[O-] | -7 | 7 | 2 | 1 | 33 | 0.7
COCC(C)n1c(C)cc(C(=O)CSc2nc3ccccc3c(=O)[nH]2)c1C (centres undefined) | 28 | 16 | 43 | 0.6 | 14 | 0.9
CC1CCN(C(=O)Cn2cc3c(n2)CCCC3)CC1 | 6 | 10 | 55* | 0.4 | 15 | 0.9
CCOC(=O)C(C)Sc1nc2ccccc2c(=O)n1CC (centres undefined) | -16 | 21 | 77* | 0.2 | 63* | 0.4
CCN1CCN(c2ncc(C(=O)Nc3ccccc3C(=O)OC)c3ccccc23)CC1 | -6 | -4 | 10 | 0.9 | 56* | 0.4
O=C(NC(c1ccccc1)c1c(O)ccc2ccccc12)c1ccccc1Cl (centres undefined) | -6 | 20 | 76* | 0.2 | 93* | 0.1
CCCCN1C(=O)c2ccc(C(=O)Nc3cccnc3)cc2C1=O | 0 | 3 | 36 | 0.6 | 48 | 0.5
